Assays:
Settings in all cases: concentration: 1 μM, replicates: in singlicate; n = 1
[1] = system: EIF2AK1
[2] = system: EPHA1
[3] = system: EPHA2
[4] = system: EPHA3
[5] = system: EPHA4
[6] = system: EPHA5
[7] = system: EPHA6
[8] = system: EPHA7
[9] = system: EPHA8
[10] = system: EPHB1
[11] = system: EPHB2
[12] = system: EPHB3
[13] = system: EPHB4
[14] = system: EPHB6
[15] = system: ERBB2
[16] = system: ERBB3
[17] = system: ERBB4
[18] = system: T1, ERK1
T1 construct: gene MAPK3

[19] = system: T2, ERK2
T2 construct: gene MAPK1

[20] = system: T3, ERK3
T3 construct: gene MAPK6
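Further: KINOMEscan kinase panel screen.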

For `Nc1nc(-c2ccc3c(N)n[nH]c3c2)cc(N2CCCCC2)n1` [GSK2228768], the “%Inh” value [1] was 0%, the “%Inh” value [2] was 0% and the “%Inh” value [3] was 0%. The “%Inh” value [4] was 0%, the “%Inh” value [5] was 3% and the “%Inh” value [6] was 0%. For the same compound, the “%Inh” value [7] was 0%, the “%Inh” value [8] was 0% and the “%Inh” value [9] was 0%. The “%Inh” value [10] was 9%, the “%Inh” value [11] was 0% and the “%Inh” value [12] was 0%. For the same compound, the “%Inh” value [13] was 8%, the “%Inh” value [14] was 0% and the “%Inh” value [15] was 2%. The “%Inh” value [16] was 0%, the “%Inh” value [17] was 0% and the “%Inh” value [18] was 0%. For the same compound, the “%Inh” value [19] was 0% and the “%Inh” value [20] was 6%.
`FC(F)(F)c1ccc(-c2cc(-c3c[nH]nc3-c3ccccn3)ccn2)cc1` [GW599550] was tested, and the “%Inh” value [1] was 100%, the “%Inh” value [2] was 2% and the “%Inh” value [3] was 0%. The “%Inh” value [4] was 13%, the “%Inh” value [5] was 0% and the “%Inh” value [6] was 0%. The “%Inh” value [7] was 0%, the “%Inh” value [8] was 5% and the “%Inh” value [9] was 9%. The “%Inh” value [10] was 30%, the “%Inh” value [11] was 0% and the “%Inh” value [12] was 0%. The “%Inh” value [13] was 8%, the “%Inh” value [14] was 37% and the “%Inh” value [15] was 38%. The “%Inh” value [16] was 16%, the “%Inh” value [17] was 0% and the “%Inh” value [18] was 15%. The “%Inh” value [19] was 0% and the “%Inh” value [20] was 0%.
For `OCCOCCn1ccc2ncnc(Nc3ccc(Oc4cccc(Cl)c4)c(Cl)c3)c21`, the “%Inh” value [1] was 0%, the “%Inh” value [2] was 0% and the “%Inh” value [3] was 1%. For the same compound, the “%Inh” value [4] was 0%, the “%Inh” value [5] was 0% and the “%Inh” value [6] was 0%. The “%Inh” value [7] was 0%, the “%Inh” value [8] was 0% and the “%Inh” value [9] was 0%. For the same compound, the “%Inh” value [10] was 2%, the “%Inh” value [11] was 0% and the “%Inh” value [12] was 6%. For the same compound, the “%Inh” value [13] was 0%, the “%Inh” value [14] was 2% and the “%Inh” value [15] was 100%. For the same compound, the “%Inh” value [16] was 0%, the “%Inh” value [17] was 96% and the “%Inh” value [18] was 0%. For the same compound, the “%Inh” value [19] was 0% and the “%Inh” value [20] was 0%.
`Nc1nc(-c2ccc3c(N)n[nH]c3c2)cc(N2CCC[C@@H](C(=O)Nc3ccccc3)C2)n1.O=C(O)C(F)(F)F.O=C(O)C(F)(F)F` [GSK2288359] was tested, and the “%Inh” value [1] was 1%, the “%Inh” value [2] was 17% and the “%Inh” value [3] was 0%. The “%Inh” value [4] was 0%, the “%Inh” value [5] was 4% and the “%Inh” value [6] was 0%. The “%Inh” value [7] was 0%, the “%Inh” value [8] was 3% and the “%Inh” value [9] was 3%. The “%Inh” value [10] was 21%, the “%Inh” value [11] was 0% and the “%Inh” value [12] was 5%. For the same compound, the “%Inh” value [13] was 1%, the “%Inh” value [14] was 29% and the “%Inh” value [15] was 0%. The “%Inh” value [16] was 0%, the “%Inh” value [17] was 2% and the “%Inh” value [18] was 100%. For the same compound, the “%Inh” value [19] was 0% and the “%Inh” value [20] was 18%.
In the case of `Cl.Cl.c1ccc(-c2cc3ccncc3cc2OC2CCNCC2)cc1` [GSK1122999], the “%Inh” value [1] was 13%, the “%Inh” value [2] was 11% and the “%Inh” value [3] was 13%. The “%Inh” value [4] was 0%, the “%Inh” value [5] was 9% and the “%Inh” value [6] was 0%. For the same compound, the “%Inh” value [7] was 12%, the “%Inh” value [8] was 5% and the “%Inh” value [9] was 13%. The “%Inh” value [10] was 25%, the “%Inh” value [11] was 47% and the “%Inh” value [12] was 17%. For the same compound, the “%Inh” value [13] was 5%, the “%Inh” value [14] was 11% and the “%Inh” value [15] was 10%. The “%Inh” value [16] was 0%, the “%Inh” value [17] was 0% and the “%Inh” value [18] was 0%. For the same compound, the “%Inh” value [19] was 4% and the “%Inh” value [20] was 24%.
In the case of `Nc1n[nH]c2nnc(-c3ccccc3)cc12` [SB-517389], the “%Inh” value [1] was 13%, the “%Inh” value [2] was 9% and the “%Inh” value [3] was 4%. The “%Inh” value [4] was 0%, the “%Inh” value [5] was 14% and the “%Inh” value [6] was 0%. For the same compound, the “%Inh” value [7] was 0%, the “%Inh” value [8] was 8% and the “%Inh” value [9] was 15%. The “%Inh” value [10] was 9%, the “%Inh” value [11] was 80% and the “%Inh” value [12] was 10%. For the same compound, the “%Inh” value [13] was 22%, the “%Inh” value [14] was 0% and the “%Inh” value [15] was 7%. For the same compound, the “%Inh” value [16] was 0%, the “%Inh” value [17] was 0% and the “%Inh” value [18] was 0%. The “%Inh” value [19] was 0% and the “%Inh” value [20] was 16%.
With `COc1ccc(Nc2nccc(N3CCC(NC(=O)Nc4ccc5c(c4)OCO5)C3)n2)cc1` (stereo not shown) [GSK1379745] the “%Inh” value [1] was 0%, the “%Inh” value [2] was 8% and the “%Inh” value [3] was 0%. For the same compound, the “%Inh” value [4] was 0%, the “%Inh” value [5] was 11% and the “%Inh” value [6] was 0%. For the same compound, the “%Inh” value [7] was 19%, the “%Inh” value [8] was 7% and the “%Inh” value [9] was 20%. The “%Inh” value [10] was 4%, the “%Inh” value [11] was 0% and the “%Inh” value [12] was 24%. The “%Inh” value [13] was 29%, the “%Inh” value [14] was 47% and the “%Inh” value [15] was 28%. The “%Inh” value [16] was 28%, the “%Inh” value [17] was 0% and the “%Inh” value [18] was 3%. For the same compound, the “%Inh” value [19] was 12% and the “%Inh” value [20] was 14%.
For `COC(=O)c1c(-c2ccccc2)c2cc(Cl)ccc2c(=O)n1Cc1ccc(S(C)(=O)=O)cc1`, the “%Inh” value [1] was 10%, the “%Inh” value [2] was 0% and the “%Inh” value [3] was 8%. The “%Inh” value [4] was 6%, the “%Inh” value [5] was 20% and the “%Inh” value [6] was 4%. For the same compound, the “%Inh” value [7] was 34%, the “%Inh” value [8] was 1% and the “%Inh” value [9] was 7%. For the same compound, the “%Inh” value [10] was 6%, the “%Inh” value [11] was 18% and the “%Inh” value [12] was 24%. For the same compound, the “%Inh” value [13] was 0%, the “%Inh” value [14] was 0% and the “%Inh” value [15] was 0%. The “%Inh” value [16] was 0%, the “%Inh” value [17] was 29% and the “%Inh” value [18] was 0%. The “%Inh” value [19] was 3% and the “%Inh” value [20] was 0%.

Source: PMC5540273 (PLoS ONE, 2017)
